hgDAF12 agonist = H. glycines DAF-12 receptor agonists, primary screen, cell-based, luminescence, HEK293, GAL4 fusion, UAS-luciferase | AID 687014, 2013 | 370,000 compounds, 1.8% hits | HEK293 GAL4-hgDAF12 UAS-luciferase reporter, agonist luminescence; normalized to butyrate control | activation, % at 6.8 µM | Nuclear hormone receptor DAF-12 (Heterodera glycines), GAL4 fusion;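 active = activation above a cutoff set at the mean of all screened compounds plus 3 SD, cut at about 10% in these data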
FXN GAA850 act = FXN promoter activators, primary screen, cell-based, luciferase luminescence, HEK293 lucGAA850; HEK293 lucGAA850 FXN promoter luciferase reporter, 24 h; percent of 10 µM SAHA response; activation, % at 6 µM; 360,000 compounds, 0.56% hits; AID 540364, 2011;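 active = activation above the average of all compounds screened plus 3 SD, cutoff fixed separately per campaign, cut at about 7.5% in these data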
ssDAF-12 act = S. stercoralis DAF-12 nuclear receptor activators, primary screen, cell-based, luminescence, HEK293, GRIP1 co-expression, lit1-tk-luc | Nuclear hormone receptor DAF-12 (Strongyloides stercoralis) | activation, % at 6.8 µM | HEK293 ssDAF-12/GRIP1 lit1-tk-luc reporter; % of 3 µM dafachronic acid response | 370,000 compounds, 1% hits;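 active = activation above the mean over all tested compounds plus 3 SD, cut at about 0.9% in these data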
DAX1 inh-1 = DAX1 (NR0B1) inhibitors on StAR promoter, primary screen, cell-based, luminescence, SF-1 (NR5A1), full-length DAX-1; HEK293T StAR-luciferase reporter, SF-1/DAX-1 repression relief; inhibition, % at 6.8 µM; 370,000 compounds, 1.1% hits; AID 652010, 2013;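 active = inhibition above the mean over all tested compounds plus 3 SD, cut at about 3.6% in these data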;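 note: higher inhibition means more luminescence from relief of DAX-1 repression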
hcDAF12 agonist = H. contortus DAF-12 nuclear receptor activators, primary screen, cell-based, luminescence, HEK293, lit1-tk-luc reporter | HEK293 hcDAF-12 lit1-tk-luc reporter; 0% DMSO, 100% Δ7-dafachronic acid | activation, % at 6.8 µM | 370,000 compounds, 1.4% hits;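 active = activation above the mean of all tested compounds plus 3 SD, cut at about 5.5% in these data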
DAX1 inh-2 = DAX1 (NR0B1) inhibitors, primary screen, cell-based, HEK293, Gal4-DAX1, luciferase luminescence; inhibition, % at 6.75 µM; Nuclear receptor subfamily 0 group B member 1 (Homo sapiens), P51843; AID 504766, 2011; HEK293 Gal4-DAX1 luciferase reporter; 340,000 compounds, 0.99% hits;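 active = inhibition above the mean over all tested compounds plus 3 SD, cut at about 4.2% in these data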;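 note: inhibition shows as a rise in luminescence from relieved DAX1 repression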
Target sequence (P51843 207-470 limits assumed): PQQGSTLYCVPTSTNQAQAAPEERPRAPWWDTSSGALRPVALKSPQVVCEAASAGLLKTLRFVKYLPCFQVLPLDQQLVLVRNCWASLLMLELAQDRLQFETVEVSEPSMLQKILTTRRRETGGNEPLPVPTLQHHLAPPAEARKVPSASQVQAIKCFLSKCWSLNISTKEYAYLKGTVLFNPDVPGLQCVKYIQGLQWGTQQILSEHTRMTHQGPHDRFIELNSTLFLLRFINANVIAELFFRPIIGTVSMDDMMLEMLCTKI
Each line names hits and unclear results; the compound was inactive in the other large screens. Sampled rows, rich in hits. Any-hit rate of the full collection: about 4.5%.

Cn1cc(Br)c(C(=O)NNC(=O)Nc2ccccc2C(F)(F)F)n1	DAX1 inh-2 4.2
Cc1cc(C(=O)COC(=O)CC2Sc3ccccc3NC2=O)c(C)n1-c1cccc(C(F)(F)F)c1 (stereo unspecified)	ssDAF-12 act 1.2
CC(=O)Nc1ccc(C(=O)NNC(=O)c2cccs2)cc1	none
COc1ccc(C(CNC(=O)c2cccc(NS(=O)(=O)c3ccccc3)c2)N(C)C)cc1 (stereo unspecified)	none
Cc1ccc(N2C(=O)c3ccccc3C2Nc2ccccc2F)nc1 (stereo unspecified)	hgDAF12 agonist 12.6
O=C(CN1CCN(Cc2ccccc2Cl)CC1)N/N=C\c1ccccc1F	none (no result: FXN GAA850 act, DAX1 inh-2)
CC(C)c1onc(C(=O)Nc2sc3c(c2C#N)CCC3)c1[N+](=O)[O-]	none
COc1ccc(-n2cnc3sc(-c4ccccc4)cc3c2=O)cc1	DAX1 inh-2 5.0
O=[N+]([O-])c1ccc(-c2nc3ccc([N+](=O)[O-])cc3[nH]2)cc1	none
Cc1ccnc(SCc2cn3c(C)cc(C)nc3n2)n1	none
Cn1nc(C(=O)OCC(=O)Nc2ccccc2[N+](=O)[O-])c2ccccc2c1=O	ssDAF-12 act 1.0
Cc1ccc(C=Nn2c(-c3n[nH]c4c3CCC4)n[nH]c2=S)s1	none (no result: FXN GAA850 act, DAX1 inh-2)
CCOC(=O)c1ccc(NC(=S)Nc2ccc(C)cc2)cc1	none
Cc1ccc(-c2cc(-c3ccccc3)nc(Cl)n2)cc1	hcDAF12 agonist 6.0
COC(=O)[C@H](C(C)C)N(CCc1cn(CC2CCCCC2)nn1)S(=O)(=O)c1ccccc1Br	none (no result: FXN GAA850 act, DAX1 inh-2)
Cc1ccc(NS(=O)(=O)c2ccc(Cl)c(C(=O)Nc3cccc(C(=O)O)c3)c2)cc1	DAX1 inh-2 5.4
COC(=O)[C@]12C[C@H](CC(=O)N3CCCC3)C(=O)N(Cc3ccc(Cl)cc3Cl)C1=C[C@H](COCc1ccccc1)O[C@@H]2C	none (no result: FXN GAA850 act, DAX1 inh-2)
Cc1ccc(/C=N\NC(=O)COc2ccc(C)cc2[N+](=O)[O-])cc1	DAX1 inh-2 7.0
COC(=O)c1cccc(OC[C@@H](O)CN2CCC(C(O)(c3ccccc3)c3ccccc3)CC2)c1	none (no result: FXN GAA850 act, DAX1 inh-2)
O=c1cc(N2CCc3ccccc32)[nH]c(=O)n1-c1ccc(Br)cc1	hcDAF12 agonist 5.8
CC(C)(C)c1ccc(-c2cc(NC(=O)Cc3c[nH]c4ccccc34)ccc2Nc2cccnc2)cc1	ssDAF-12 act 1.7 (no result: FXN GAA850 act, DAX1 inh-2)
S=C(c1ccc(-c2cc(Cl)ccc2Cl)o1)N1CCCCC1	none
Cc1nc2cc(NC(=O)c3ccc(Br)s3)ccc2s1	hgDAF12 agonist 10.8
CCCCCCn1c(Br)nc2c1c(=O)n(C)c(=O)n2C	ssDAF-12 act 1.0
CCCC(=O)Nc1cc(=O)n(C)c(=O)n1C	none
COc1ccc(N2C(=O)C(CC(N)=O)N(NC(=O)CCc3ccccc3)C2=O)cc1 (stereo unspecified)	DAX1 inh-2 5.9
COC(=O)c1nc(-c2ccc(C)cc2)oc1N(C)C	ssDAF-12 act 1.0
Nc1[nH]n(-c2ccccc2)c(=O)c1N=Nc1ccc2c(c1)OCO2	none
NC(=O)c1c(N)[nH]c(C(=O)c2ccccc2)c1-c1ccccc1	none (no result: FXN GAA850 act, DAX1 inh-2)
Cc1cc(/C=C(\C#N)C(=O)OCC(=O)Nc2ccc(OC(F)F)cc2)c(C)n1CC(C)C	DAX1 inh-1 4.0
COc1ccc(-n2ccnc2CN2CCN(C3CCCC3)C(CCO)C2)cc1 (stereo unspecified)	DAX1 inh-2 4.7
Cc1ccccc1C1c2[nH]c3ccccc3c2C[C@H]2C(=O)N(C3CC3)CC(=O)N12 (stereo partly specified)	hcDAF12 agonist 6.4
COP1(=O)CCOCC[C@H](CC(C)C)NC(=O)[C@H](CC(C)C)N1 (stereo partly specified)	none (no result: FXN GAA850 act, DAX1 inh-1, DAX1 inh-2)
COc1ccc(C(=O)/C=C/c2cn(CC(O)CN3CCN(C)CC3)c3ccccc23)cc1OC (stereo unspecified)	DAX1 inh-2 5.0
COc1cc(NC(=S)N2CCC(C(N)=O)CC2)c(OC)cc1Cl	none
COc1cc2c(c(OC)c1OC)-c1ccc(OC)c(=O)cc1C(NC(C)=O)CC2 (stereo unspecified)	none
Cc1ccc(NC(=O)Cn2nnc3ccccc32)cc1	none (no result: DAX1 inh-2)
COC(=O)C1=C(C)N(Cc2ccccc2C(F)(F)F)C(=NCc2ccc(OC)cc2)NC1c1ccc(F)cc1 (stereo unspecified)	none (no result: FXN GAA850 act, DAX1 inh-2)
Cc1ccccc1-c1nnc(-c2ccc(Br)cc2)o1	none
COc1ccccc1C(=O)NNC(=O)c1ccc(C)cc1	none
CC1CCC(=O)N(CCSc2ccccc2)CC1 (stereo unspecified)	hcDAF12 agonist 6.2
Cc1cccc2sc(NNC(=O)C3=COCCO3)nc12	none
CN1CCN(CC(=O)NN(Cc2ccccc2)c2ccccc2)CC1	DAX1 inh-2 4.5
O=C1c2ccccc2C(=O)C1c1ccc(Cl)cc1	none
O=C(NNC(=S)Nc1ccc(F)cc1)c1cccc([N+](=O)[O-])c1	ssDAF-12 act 1.8
CC(C)[C@@H](CO)N1Cc2nnn(Cc3ccccc3)c2-c2ccccc2S1(=O)=O	none (no result: FXN GAA850 act, DAX1 inh-2)
COc1ccc(CCNC(=O)c2ccc(NS(=O)(=O)c3ccc4[nH]c(=O)[nH]c4c3)cc2)cc1	none
Cc1ccc(-c2cc(-c3nnc(SCC(=O)N4c5ccccc5Sc5ccccc54)n3N)[nH]n2)cc1	none (no result: FXN GAA850 act, DAX1 inh-2)
CCn1c(/C=C/c2ccccc2)nc2ccccc2c1=O	none
Cc1cc(NS(=O)(=O)c2ccc(NC(=O)/C=C/c3ccc(Br)cc3)cc2)no1	DAX1 inh-1 4.5
COc1cccc(C2=NNC(=NCc3ccccc3)SC2)c1	hgDAF12 agonist 13
O=C(Nc1cccc(Cl)c1)c1cnccn1	none
Cc1cccc(NC(=O)Cn2nnc3ccccc32)c1	DAX1 inh-2 4.7
Cc1ccc(-c2cc(C(=O)N=Nc3c(O)[nH]c4ccccc34)[nH]n2)cc1C	none (no result: FXN GAA850 act, DAX1 inh-2)
